# Records with an inconclusive call do not appear. A call without a number means that no potency is given here. The source made the active and inactive calls. The call rests on the fitted dose curve; in most records, active means well fitted cell-killing curve with a large enough effect; inconclusive means small, poorly fitted or top-dose-only effect, or effect the other way; inactive means no such curve, though single readings can be large or run the other way.
# Test: Quantitative High-Throughput drug screen in 47 multiple myeloma cell lines against the NCATS MIPE library collection: KMS27_JCRB cell viability assay (AID 1918970); further: nearly all actives have a fitted effect of over 30% in size
# Settings: KMS27 myeloma cells, CellTiter-Glo ATP viability, 48 h; viability (% of DMSO): at 45.8 µM (top of the series)
# Method in brief: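 CellTiter-Glo luminescence after 48 h drug exposure at 37 °C; 500 cells/well, 1536-well format, pin-tool compound addition; DMSO = 100%, media-only = 0% viability.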
# Potency means the concentration at half of the fitted maximal effect.
row,Compound,Potency
1,CCCCC[C@H](O)C=C[C@H]1[C@H](O)CC(=O)[C@H]1CCCCCCC(=O)O,inactive
2,N#CC(c1ccnc(NCCc2cccnc2)n1)c1nc2ccccc2s1 (stereo not given),7.43 µM (active)
3,CC1(C)OC2CC3C4CC(F)C5=CC(=O)C=CC5(C)C4C(O)CC3(C)[C@]2(C(=O)CO)O1 (stereo not given in full),inactive
4,C[C@@H]1CCO[C@H]2Cn3cc(C(=O)NCc4ccc(F)cc4F)c(=O)c(O)c3C(=O)N12,inactive
5,COC(=O)N1CCN(Cc2cccc(NC(=O)Nc3ccc(C)nc3)c2F)CC1,inactive
6,CCN1C[C@H](C)n2c(c(O)c3c(=O)n(Cc4ccc(F)c(Cl)c4)nc(C(=O)NC)c32)C1=O,inactive
7,CNC(=O)c1cc(Oc2ccc(NC(=O)Nc3ccc(Cl)c(C(F)(F)F)c3)c(F)c2)ccn1,7.43 µM (active)
8,CN1CC(=O)N2C(Cc3c([nH]c4ccccc34)[C@H]2c2ccc3c(c2)OCO3)C1=O (stereo not given in full),inactive
9,Cc1ccccc1C(=O)c1ccc(Nc2ccc(Br)cc2N)cc1Cl,6.62 µM (active)
10,COc1cc2ncn(-c3cc(OCc4ccccc4S(C)(=O)=O)c(C#N)s3)c2cc1OC,inactive

# Test: Quantitative High-Throughput drug screen in 47 multiple myeloma cell lines against the NCATS MIPE library collection: KMS12BM_JCRB cell viability assay (AID 1918971); further: nearly all actives have a fitted effect of over 35% in size
# Settings: KMS12BM myeloma viability, CellTiter-Glo ATP, 48 h; series mostly up to 45.8 µM
# Method in brief: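 Approved and investigational drugs from MIPE 4.0 were added by pin tool to 500 cells per well. After 48 hours at 37C, ATP-based CellTiter-Glo luminescence indicated remaining viability.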
row,Compound,Potency
1,CCc1cccc(CC)c1NC(=O)N1Cc2[nH]nc(NC(=O)c3ccc(N4CCN(C)CC4)cc3)c2C1,18.7 µM (active)
2,NC1(C(=O)N[C@@H](CCO)c2ccc(Cl)cc2)CCN(c2ncnc3[nH]ccc23)CC1,inactive
3,CC(C)=CCCC(C)=CCCC(C)=CCCC(C)=CCCC(C)=CCCC(C)=CCCC(C)=CCCC(C)=CCCC(C)=CCO,inactive
4,c1ccc(-c2oc3ncnc(NC[C@@H]4CCCO4)c3c2-c2ccccc2)cc1,23.5 µM (active)
5,CCCCCOC(=O)Nc1nc(=O)n([C@@H]2O[C@H](C)[C@@H](O)C2O)cc1F (stereo not given in full),inactive
6,Nc1[nH]nc2nnc(-c3c(-c4ccccc4)nn4ccccc34)cc12,inactive
7,CCOC(=O)[C@H](CCc1ccccc1)N[C@@H](C)C(=O)N1CCCC1C(=O)O (stereo not given in full),inactive
8,CCN(CC)CCCCNc1nc2cc(Cl)c(Cl)cc2nc1-c1ccc(-c2cccs2)s1,16.6 µM (active)
9,COc1cc(CNC(=O)CCCCC=CC(C)C)ccc1O,inactive
10,Cc1cccc2c1CC[C@H](CN1CCC(c3c(Cl)cccc3Cl)CC1)C[C@@H]2O,16.6 µM (active)
11,O=S(=O)(O)c1ccc2cc(N=Nc3cc(S(=O)(=O)O)c4cccnc4c3O)ccc2c1,16.6 µM (active)
12,Cc1cccc(-c2[nH]c(C(C)(C)C)nc2-c2ccc3c(c2)OCO3)n1,18.7 µM (active)
13,C[C@@H](O)[C@H]1C(=O)N2C(C(=O)OCOC(=O)C(C)(C)C)=C(SC3CN(C4=NCCS4)C3)[C@H](C)[C@H]12,inactive
14,C[C@@H]1CCO[C@H]2Cn3cc(C(=O)NCc4ccc(F)cc4F)c(=O)c(O)c3C(=O)N12,20.9 µM (active)
15,COC(=O)N1CCN(Cc2cccc(NC(=O)Nc3ccc(C)nc3)c2F)CC1,20.9 µM (active)
16,CNC(=O)c1cc(Oc2ccc(NC(=O)Nc3ccc(Cl)c(C(F)(F)F)c3)c(F)c2)ccn1,18.7 µM (active)
17,CC[C@H](C)C(=O)O[C@H]1C[C@H](O)C=C2C=C[C@H](C)[C@H](CC[C@@H](O)C[C@@H](O)CC(=O)O)[C@H]21,inactive
18,CN1CC(=O)N2C(Cc3c([nH]c4ccccc34)[C@H]2c2ccc3c(c2)OCO3)C1=O (stereo not given in full),1.32 µM (active)
19,C[C@@]1(c2cc(-c3cncnc3)c(F)cc2F)CCSC(N)=N1,inactive
20,Cc1ccccc1C(=O)c1ccc(Nc2ccc(Br)cc2N)cc1Cl,14.8 µM (active)
